High-throughput results: PubChem, several laboratories
Sampled rows, rich in hits. Any-hit rate of the full collection: about 0.44%.
RmlCD inh mix = RmlC/RmlD inhibition, mixture screen. RmlC/RmlD coupled enzyme inhibition, 384-well mixture HTS. inhibition, % at 5.5 µM. 110,000 compounds, 0.39% hits. AID 1532; in the data active means inhibition above about 30%, passing the limit was not always enough
YopH inh = YopH (Yersinia) phosphatase inhibition. fluorescence Ex485/Em525. inhibition, % (no concentration beside the values). 140,000 compounds, 0.16% hits; in the data active means inhibition above about 50%
RmlCD fluor art = shows fluorescent artifact in RmlC/RmlD assay, dose-response counter-screen. shares compounds with RmlCD inh mix. RmlC/RmlD assay fluorescence artifact counter-screen. calls only. 360 compounds, 96% hits. AID 1696; call rule not given here;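 further: compound alone with no enzyme and no substrates present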
Numbers stand for hits; – = inactive; · = not tested or not shown; + = active, no number.

SMILES | RmlCD inh mix | YopH inh | RmlCD fluor art
Cc1cc(=O)oc2c(CN3CCCCC3)c(O)c(Cl)cc12 | 94.0 | – | +
CCOC(=O)c1cc(-c2ccccc2)sc1NC(=O)C(C)N1C(=O)c2ccccc2C1=O (stereo not given) | · | – | ·
CCOC(=O)CNc1c(-c2ccc(F)cc2)nc2cnccn12 | 50.4 | – | +
COc1ccccc1N1CCN(C2CCN(C(=O)COc3cccc(C)c3)CC2)CC1 | · | – | ·
C=CCn1c(SCC(=O)Nc2ncc(Cc3cc(Cl)ccc3Cl)s2)nnc1-c1ccncc1 | – | – | ·
C=CCn1c(=O)c(C#N)cc2c(=O)n3ccccc3nc21 | 57.8 | – | +
O=C(N=Nc1c(O)[nH]c2ccc(Cl)cc12)c1cc(-c2cccs2)nc2ccccc12 | · | – | ·
Cc1ccc(OP(=O)(Nc2c(C)n(C)n(-c3ccccc3)c2=O)Oc2ccc(C)cc2)cc1 | · | – | ·
CC(C)OCCCn1c(=NC(=O)c2ccncc2)c(C#N)cc2c(=O)n3ccccc3nc21 | 115.0 | – | +
CC(=O)Nc1ccc(C(=O)OCC(=O)N(Cc2ccccc2)C(C)(C)C)cc1 | – | – | ·
CN(C)C(=O)COC(=O)c1cc(Cl)cc(Cl)c1N | 35.9 | – | +
Cc1cc(NC(=O)c2c(Br)c(C)nn2C)no1 | · | – | ·
CC(=O)Oc1ccc2c(C)cc(=O)[nH]c2c1 | 64.2 | – | +
CCNc1nc2c(c(=O)[nH]c(=O)n2C)n1Cc1ccc(F)cc1 | – | – | ·
COCCN(C(=O)c1cccc(OC)c1)c1nnc(-c2ccncc2)s1 | – | – | ·
COC(=O)c1cc2c(=O)n3ccccc3nc2n(Cc2cccnc2)c1=N | – | – | ·
COc1cc2c(cc1OC)-c1cc(OCc3cccnc3)nc(=O)n1CC2 | 115.4 | – | +
C=CCN(C(=O)COc1ccccc1)c1nnc(-c2ccncc2)s1 | 154.0 | – | +
O=C(NCc1cccnc1)c1ccccc1[N+](=O)[O-] | · | – | ·
CC(=O)Nc1c(OC(C)=O)ccc2c(C)cc(=O)oc12 | + | – | +
Cn1c(SCC(=O)N/N=C/C=C/c2ccco2)nc2ccccc21 | · | – | ·
Cc1oc2cc(O)ccc2c(=O)c1N1C(=O)c2ccccc2C1=O | – | – | ·
C=C(C)CSc1nc2c(cc1C#N)CCC2 | – | – | ·
CC(C)(C)C1CCc2c(sc(NC(=O)c3ccco3)c2C(N)=O)C1 (stereo not given) | 64.2 | – | +
CN1CCN(Cc2c(O)ccc3c(-c4ccccc4)cc(=O)oc23)CC1 | – | – | ·
SMILES | RmlCD inh mix | YopH inh | RmlCD fluor art
CN1CC2(Cc3c1ccc1ccccc31)C(=O)OC(C)(C)OC2=O | + | – | +
O=C(Nc1cccnc1)c1ccccc1O | – | – | ·
COc1cc(-c2nc3ccccn3c2/N=C/c2ccccc2)ccc1O | 67.4 | – | +
O=C1C(Cl)=C(NCCCO)C(=O)c2ccccc21 | – | – | ·
CCCCCCc1nc2ccccc2c(=O)n1NC(=O)c1c(O)c2c(n(CC(C)C)c1=O)CCCC2 | – | – | ·
Cc1sc(N/N=C/c2cccs2)nc1-c1ccccc1 | · | – | ·
Nc1cc(C(=O)O)ccc1Nc1ccccc1 | – | – | ·
N=c1c(C(=O)NCc2ccc(F)cc2)cc2c(=O)n3ccccc3nc2n1Cc1cccnc1 | 52.7 | – | +
C=CCn1c(=N)c(C#N)cc2c(=O)n3ccccc3nc21 | – | – | ·
COC(=O)CCC(=O)Nc1ccc(NC(=O)CCC(=O)OC)cc1 | – | – | ·
COCCCNC(=O)c1cc2c(=O)n3cccc(C)c3nc2n(C(C)C)c1=N | 63.8 | – | +
CCCCOCCCn1c(N)c(C(=O)OC(C)COC)c2nc3ccccc3nc21 (stereo not given) | – | – | ·
Cc1ccc(N2C(N)=C(C#N)C(c3cccnc3)C3=C2CCCC3=O)cc1 (stereo not given) | · | – | ·
O=C1C(Nc2ccccc2)=C/C(=N/S(=O)(=O)c2cccs2)c2ccccc21 | · | – | ·
N=c1c(C(=O)NCC2CCCO2)cc2c(=O)n3ccccc3nc2n1Cc1cccnc1 (stereo not given) | – | – | ·
CCCN1CCN(CCCNC(=S)Nc2ccc(OC)cc2)CC1 | · | – | ·
O=C(COC(=O)c1cccc(Cl)c1)Nc1cc(Cl)ccc1Oc1ccccc1 | · | – | ·
CC1=C(C#N)C(c2cccnc2)C2=C(CCCC2=O)N1 (stereo not given) | 32.1 | – | +
COc1ccc(N2CSC3=C(C#N)C(c4cc(OC)c(OC)cc4OC)CC(=O)N3C2)c(OC)c1 (stereo not given) | – | – | ·
O=C(Nc1ccc2c(c1)nc1n2CCN(Cc2ccccc2)C1)NC1CCCCC1 | – | – | ·
N#Cc1cc2c(nc1SCC(N)=O)CCCCC2 | – | – | ·
C=CCn1c(=N)c(C(=O)NCCCOC)cc2c(=O)n3cc(C)ccc3nc21 | · | – | ·
C=CCNC(=O)c1ccc2c(c1)S(=O)(=O)c1ccccc1C2=O | – | · | ·
COC(=O)c1ccc(NC(=O)C23CCC(C)(C(=O)O2)C3(C)C)cc1 (stereo not given) | – | – | ·
Cc1ccc2c(c1)CC1(CN2C)C(=O)OC2(CCCCC2)OC1=O | – | – | ·
SMILES | RmlCD inh mix | YopH inh | RmlCD fluor art
Cc1c(C(=O)NN2CCCCC2)nn(-c2ccc(Cl)cc2Cl)c1-c1ccc(I)cc1 | – | · | ·
O=C(Nc1cccnc1)c1coc(=O)c2ccccc12 | 60.8 | – | +
Cc1cc(=O)[nH]c2cc(O)ccc12 | – | – | ·
CCCc1cc(N2CCN(C(=O)c3ccco3)CC2)n2c(nc3ccccc32)c1C#N | 39.1 | – | +
CCc1ccc(OCC(=O)Nc2ccc(-c3cc4ccccc4oc3=O)c(OC)c2)cc1 | · | – | ·
COc1ccc(NC(=S)N2CCNC(=O)C2CC(=O)Nc2ccc(C)cc2)cc1 (stereo not given) | · | – | ·
CCCc1cc(=O)oc2c(CN3CCCC3)c(O)ccc12 | 98.7 | – | +
CCOC(=O)c1cc2c(=O)n3cccc(C)c3nc2n(Cc2ccco2)c1=NC(=O)c1ccccc1 | 36.2 | – | +
CCOC(=O)C1=C(C)NC(C)=C(C(=O)OCC)C1/C=C/c1ccccc1 | – | – | ·
Cc1cc(=O)oc2cc(O)ccc12 | 83.6 | · | +
COc1ccc(C2CC(=O)N3CN(c4ccc(C)c(Cl)c4)CSC3=C2C#N)cc1OC (stereo not given) | – | – | ·
Cc1cc(=O)oc2c(CN3CCC(C)CC3)c(O)c(Cl)cc12 | 148.6 | – | +
COc1ccccc1CNC(=O)CCS(=O)(=O)c1cccc2nonc12 | – | – | ·
Cn1c(/C=N/c2nc3ccccc3[nH]2)nc2ccccc21 | – | – | ·
C=CCn1c(=N)c(C(=O)NCCCOC)cc2c(=O)n3ccccc3nc21 | 66.0 | – | +
Cn1c(/C=N/n2cnnc2)nc2ccccc21 | 44.5 | – | +
O=C1c2cccnc2C(=O)N1Cc1ccccc1 | – | – | ·
CC(C)(C)C(=O)Nc1nnc(SCC(=O)NCc2ccco2)s1 | · | – | ·
Cc1nc2ccccn2c1C(=O)NN=C1C2CC3CC(C2)CC1C3 | · | – | ·
CC1CCc2c(sc3ncnc(N4CCN(S(=O)(=O)c5cccc6nonc56)CC4)c23)C1 (stereo not given) | · | – | ·
Cc1ccc2nc(-c3ccc(N4C(=N)SC5CS(=O)(=O)CC54)cc3)sc2c1 (stereo not given) | · | – | ·
Cc1nc(NC(=O)/C=C/c2ccccc2)sc1C(=O)Nc1ccccc1Cl | 37.4 | – | +
CC(C)(C)c1cc(Cc2ccccc2)[nH]n1 | – | – | ·
Cc1nc(NC(=O)/C=C/c2ccccc2)sc1C(=O)Nc1ccc(Cl)cc1 | – | – | ·
Cc1cc(NC(=O)CSCC(=O)N(c2cccc(Cl)c2)C(C(=O)NC2CCCCC2)c2ccc(O)c(O)c2)no1 (stereo not given) | · | – | ·
